ELG1 genotoxic: genotoxicity induction in ELG1-luciferase HEK293T cells; hit rate 1.3% among 330,000; HEK293T ELG1-luciferase reporter, luminescence, 16 h; Potency, µM (titrated, usually from 46 µM), usual class: activators; also: nearly all actives have a fitted effect of over 60% in size
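Screening used a luciferase reporter fused to human ELG1 in HEK293T cells. Luminescence was read on a CCD plate imager after 16 hr exposure and 30 min ONE-Glo incubation.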
FLuc modulator: counter-screen for miR-21 project: firefly luciferase inhibitors or activators; P08659; purified FLuc, Km substrates, luminescence inhibition; Potency, µM (doses to about 57.5 µM), actives largely listed as inhibitors; hit rate 6.9% among 360,000; also: nearly all actives have a fitted effect of over 55% in size
Target sequence (P08659 whole entry, looked up): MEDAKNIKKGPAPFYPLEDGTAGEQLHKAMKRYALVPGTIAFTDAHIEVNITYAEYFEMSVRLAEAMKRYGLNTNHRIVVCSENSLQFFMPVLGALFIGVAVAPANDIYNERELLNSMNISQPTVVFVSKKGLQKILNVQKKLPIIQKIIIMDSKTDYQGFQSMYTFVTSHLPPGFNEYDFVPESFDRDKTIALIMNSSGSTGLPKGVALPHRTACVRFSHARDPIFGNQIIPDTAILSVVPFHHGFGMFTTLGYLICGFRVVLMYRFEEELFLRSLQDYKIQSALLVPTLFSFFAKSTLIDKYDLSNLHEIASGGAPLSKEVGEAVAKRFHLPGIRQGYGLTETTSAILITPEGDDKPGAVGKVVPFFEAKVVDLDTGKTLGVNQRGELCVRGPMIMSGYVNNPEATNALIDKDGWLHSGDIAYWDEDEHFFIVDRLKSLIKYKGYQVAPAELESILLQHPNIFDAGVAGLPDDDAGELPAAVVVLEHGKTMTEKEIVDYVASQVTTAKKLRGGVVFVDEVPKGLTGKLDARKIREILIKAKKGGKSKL
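Purified P. pyralis luciferase (10nM final) with 10uM D-luciferin and 10uM ATP (Km levels) in 50mM Tris acetate pH 7.5, 10mM Mg acetate, 0.01% Tween-20, 0.05% BSA; qHTS 6-point titration, ~60 µM downward; luminescence read.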
NPC1 prom act: activates the NPC1 promoter | Huh7 NPC1 promoter luciferase reporter, 24 h | Potency, µM (series often up to 9.22 µM), actives largely listed as activators | hit rate 2.4% among 320,000 | AID 485313; also: nearly all actives have a fitted effect of over 60% in size
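Readout is luciferase luminescence, reflecting NPC1 promoter activation in stably transfected Huh7 cells after 24 h compound exposure at 37 °C in reduced-serum medium with 10% FBS.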
SMN2 splice enh: SMN2 splice variant enhancement. Potency, µM (doses to about 46.1 µM), usual class: activators. HEK293 SMN2-luciferase splicing reporter, luminescence, 30-36 h. hit rate 2.8% among 210,000; also: nearly all actives have a fitted effect of over 55% in size
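HEK293 cells carry an SMN2 minigene-luciferase reporter in which exon 7 inclusion puts luciferase in frame. Cells were seeded at 2000 cells/well, attached for 10-12 hours, then exposed to compounds for 30-36 hours at 37C before ONE-Glo luminescence.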
Rab9 prom act: Rab9 promoter activation | Huh7 Rab9 promoter-luciferase reporter, luminescence, 24 h | Potency, µM (doses to about 9.22 µM), actives largely listed as activators | hit rate 2.8% among 320,000; also: nearly all actives have a fitted effect of over 60% in size
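Measured in stably transfected Huh7 cells bearing a Rab9 promoter–luciferase construct: 24 h compound treatment at 37 °C, followed by luminescence detection.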
Luc counter: blocks Kinase-Glo luciferase, a counter-screen artifact; Q27757; Kinase-Glo luciferase, ATP luminescence, 8 min; Potency, µM (series often up to 38.3 µM), usual class: inhibitors; hit rate 0.28% among 200,000; also: nearly all actives have a fitted effect of over 60% in size
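Light output from Kinase-Glo luciferase with luciferin and 10 uM ATP in 50 mM imidazole pH 7.2, KCl, MgCl2, Tween 20, BSA; compound pin-delivered, 8-min ambient incubation, then luminescence read.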
Hits are given with their value; 0 = inactive; ? = inconclusive; - = no result shown; [ ] = another dose, or the depositor's remark. Sampled rows, rich in hits. Any-hit rate of the full collection: about 7.5%. Calls follow the shape of the dose curve; as a rule, active = well fitted curve in the direction sought with a large enough effect; inconclusive = small, poorly fitted or top-dose-only effect, or another doubt; inactive = no such curve, though single readings can be large; an effect the other way counts as inactive or inconclusive.

SMILES	ELG1 genotoxic	FLuc modulator	NPC1 prom act	SMN2 splice enh	Rab9 prom act	Luc counter
CCc1ccc(-c2csc(NC(=O)C3=NN(c4ccccc4)C(=O)CC3)n2)cc1	0	6µM	0	0	0	0
Cc1cc(C)cc(NC(=O)C(=O)NCC(c2cccnc2)N2CCN(c3ccccc3)CC2)c1 (stereo not given)	-	0	-	-	-	-
COc1cccc(/C=N/NC(=O)CCCc2ccc(OC)c(C)c2)c1	0	19µM	0	0	0	0
Cc1nc2cc(NC(=O)c3ccc(S(=O)(=O)N(C)c4ccccc4)cc3)ccc2o1	0	17µM	0	-	0	-
CCC(=O)N(Cc1ccc(S(N)(=O)=O)cc1)C1CC(=O)N(c2ccccc2)C1=O (stereo not given)	0	0	0	0	0	0
CC(=O)c1ccc(NC(=O)CSc2ccc(-c3sc(C)nc3C)nn2)cc1	0	13µM	0	-	0	-
Cc1cccc(C)c1OCc1cc(C(=O)NC2CCC2)no1	0	?	0	-	0	-
CCOCC(=O)Nc1nc2ccc(OC)cc2s1	5.2µM	12µM	2µM	11µM	1.4µM	0
O=C(Nc1ccc(N2CCCCC2)cc1)c1ccc2ccccc2n1	?	4.8µM	?	0	2.8µM	0
O=c1c(-c2ccc3c(c2)OCCO3)coc2cc(OC3OC(CO)C(O)C(O)C3O)ccc12 (stereo not given)	?	11µM	0.56µM	-	0.5µM	-
CCC(C)C(NC(=O)c1ccccc1NC(=O)c1ccc(C)cc1)C(=O)O (stereo not given)	0	?	0	-	0	-
CCN(CCn1cccn1)C(=O)c1cc(COc2ccccc2SC)on1	?	8.5µM	2µM	-	3.5µM	-
COc1cc(OC)cc(-c2nc3nc(C)c(CCC(=O)Nc4ccc(Cl)cc4)c(C)n3n2)c1	-	0	-	0	-	-
COc1cccc(/C=C2\SC(=S)N(CC3CCCO3)C2=O)c1 (stereo not given)	0	11µM	0	0	0	0
Cc1ccc(Nc2nc(N)nc(COC(=O)c3ccc(Br)o3)n2)cc1	0	?	0	-	0	-
COc1cccc(/C=C2\Oc3cc(OCC(=O)N4Cc5ccccc5C[C@H]4C(=O)O)ccc3C2=O)c1	0	3µM	0	-	0	-
CCc1ccc2oc(C(=O)Nc3nonc3CC)c(C)c2c1	?	?	?	0	3.5µM	-
CC1CCCN(c2cc3c(cc2F)c(=O)c(S(=O)(=O)c2cccc(Cl)c2)cn3C)C1 (stereo not given)	-	0	-	-	-	-
CC(O)c1nc2ccccc2n1Cc1nnc(-c2ccc(Cl)cc2)o1 (stereo not given)	0	17µM	0	0	0	0
Oc1ccc(Cl)cc1N=Cc1sc2ccccc2c1Cl	0	0	0	0	0	0
COC(=O)c1c(C)[nH]c(/C=N/Nc2ccccc2)c1C	?	11µM	0	-	0	-
N#Cc1ccc(-c2cccnc2)nc1SCC(=O)c1ccccc1	0	?	?	-	3.16µM	-
CNc1nc(-c2cccs2)cc(C(F)(F)F)c1C#N	0	0	0	-	0	-
CCCCc1ccc(NC(=O)c2cnccn2)cc1	?	2.39µM	0.501µM	3.16µM	0.794µM	0
CC(C)CCNC(=O)C1CC(c2cccc(F)c2)=NO1 (stereo not given)	0	0	0	-	0	-
SMILES	ELG1 genotoxic	FLuc modulator	NPC1 prom act	SMN2 splice enh	Rab9 prom act	Luc counter
N#Cc1ccccc1Cn1c(SCC(=O)NCc2ccccc2)nc2ccccc21	-	0	-	-	-	-
Cc1ccc(Nc2nc3ccccc3s2)c(C)c1	2.1µM	0.6µM	2µM	2.5µM	1.3µM	0
COc1ccc(-c2nsc(NC(=O)c3oc4ccc(Cl)cc4c3C)n2)cc1	-	0	-	0	-	-
CCOc1cc(N2CCOCC2)c(OCC)cc1NC(=O)c1ccc(OC)c(S(=O)(=O)N2CCOCC2)c1	0	-	-	-	-	-
Cc1ccc(S(=O)(=O)c2nc(-c3ccccc3Cl)oc2N(C)C)cc1	?	15µM	0	-	0	-
CCCc1nnc(NC(=O)CCC(=O)Nc2ccc(Cl)cc2)s1	?	0	0	-	0	-
COc1ccc(N2CCN(C(=O)c3nn(C)c4c3CSc3ccccc3-4)CC2)cc1	-	0	-	-	-	-
COc1ccc(OC)c(CNc2ncnc3onc(-c4ccc(Cl)cc4)c23)c1	-	0	-	0	-	-
COCc1cc(C)nc2sc3c(c12)NC(c1ccccc1C(=O)O)N(c1cccc(C(F)(F)F)c1)C3=O (stereo not given)	-	?	-	0	-	-
O=C(O)/C=C/c1cnc2ccccc2n1	0	0	0	0	0	0
Cc1ccc(NC(=O)C(=O)C2C(=O)Nc3ccccc32)cc1 (stereo not given)	?	12µM	?	-	?	-
COc1ccc2oc(C(=O)NCCN3CCOCC3)c(C)c2c1OC	10µM	15µM	2µM	-	2.2µM	-
CCn1c2ccc(C)cc2c2nc3cc(C(=O)O)ccc3nc21	?	27µM	0	0	?	0

Assay outcomes: PubChem BioAssay, National Center for Advancing Translational Sciences (NCATS)
